Source: PubChem
Cardio protect – modulators protecting cardiomyocytes from myocardial damage; H9c2 cardiomyocytes, H2O2 injury protection, ATPLite, 2 h; protection from H2O2 cell death, % at 20 µM; hit rate 0.63% among 360,000; AID 588492;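 active = compounds giving at least 50% protection of heart cells from peroxide-induced death in the single-dose screen, raw or plate-pattern-corrected value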
PLC-gamma1 inh – blocks human PLC-gamma1 enzyme activity. AID 720700. hit rate 0.84% among 370,000. P19174. purified PLC-gamma1, fluorogenic substrate, fluorescence. inhibition, % at 12.2 µM; in the data active = inhibition above about 9.5%
PLCb3 inh – PLC-beta3 (human) inhibition, primary screen | Q01970 | Purified PLC-beta3, fluorogenic substrate, fluorescence | inhibition, % at 12.2 µM | hit rate 0.18% among 370,000; in the data active = inhibition above about 11%
FAS-TE inh – blocks the thioesterase domain of human fatty acid synthase | hit rate 0.67% among 360,000 | inhibition, % at 15 µM | P49327 | recombinant FAS-TE, OMFH fluorogenic substrate, fluorescence endpoint;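 active = compounds whose normalised, plate-corrected inhibition of enzyme fluorescence in the single-dose primary screen is 50% or more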
Target sequence (P49327 whole entry, looked up, the tested form may be a part): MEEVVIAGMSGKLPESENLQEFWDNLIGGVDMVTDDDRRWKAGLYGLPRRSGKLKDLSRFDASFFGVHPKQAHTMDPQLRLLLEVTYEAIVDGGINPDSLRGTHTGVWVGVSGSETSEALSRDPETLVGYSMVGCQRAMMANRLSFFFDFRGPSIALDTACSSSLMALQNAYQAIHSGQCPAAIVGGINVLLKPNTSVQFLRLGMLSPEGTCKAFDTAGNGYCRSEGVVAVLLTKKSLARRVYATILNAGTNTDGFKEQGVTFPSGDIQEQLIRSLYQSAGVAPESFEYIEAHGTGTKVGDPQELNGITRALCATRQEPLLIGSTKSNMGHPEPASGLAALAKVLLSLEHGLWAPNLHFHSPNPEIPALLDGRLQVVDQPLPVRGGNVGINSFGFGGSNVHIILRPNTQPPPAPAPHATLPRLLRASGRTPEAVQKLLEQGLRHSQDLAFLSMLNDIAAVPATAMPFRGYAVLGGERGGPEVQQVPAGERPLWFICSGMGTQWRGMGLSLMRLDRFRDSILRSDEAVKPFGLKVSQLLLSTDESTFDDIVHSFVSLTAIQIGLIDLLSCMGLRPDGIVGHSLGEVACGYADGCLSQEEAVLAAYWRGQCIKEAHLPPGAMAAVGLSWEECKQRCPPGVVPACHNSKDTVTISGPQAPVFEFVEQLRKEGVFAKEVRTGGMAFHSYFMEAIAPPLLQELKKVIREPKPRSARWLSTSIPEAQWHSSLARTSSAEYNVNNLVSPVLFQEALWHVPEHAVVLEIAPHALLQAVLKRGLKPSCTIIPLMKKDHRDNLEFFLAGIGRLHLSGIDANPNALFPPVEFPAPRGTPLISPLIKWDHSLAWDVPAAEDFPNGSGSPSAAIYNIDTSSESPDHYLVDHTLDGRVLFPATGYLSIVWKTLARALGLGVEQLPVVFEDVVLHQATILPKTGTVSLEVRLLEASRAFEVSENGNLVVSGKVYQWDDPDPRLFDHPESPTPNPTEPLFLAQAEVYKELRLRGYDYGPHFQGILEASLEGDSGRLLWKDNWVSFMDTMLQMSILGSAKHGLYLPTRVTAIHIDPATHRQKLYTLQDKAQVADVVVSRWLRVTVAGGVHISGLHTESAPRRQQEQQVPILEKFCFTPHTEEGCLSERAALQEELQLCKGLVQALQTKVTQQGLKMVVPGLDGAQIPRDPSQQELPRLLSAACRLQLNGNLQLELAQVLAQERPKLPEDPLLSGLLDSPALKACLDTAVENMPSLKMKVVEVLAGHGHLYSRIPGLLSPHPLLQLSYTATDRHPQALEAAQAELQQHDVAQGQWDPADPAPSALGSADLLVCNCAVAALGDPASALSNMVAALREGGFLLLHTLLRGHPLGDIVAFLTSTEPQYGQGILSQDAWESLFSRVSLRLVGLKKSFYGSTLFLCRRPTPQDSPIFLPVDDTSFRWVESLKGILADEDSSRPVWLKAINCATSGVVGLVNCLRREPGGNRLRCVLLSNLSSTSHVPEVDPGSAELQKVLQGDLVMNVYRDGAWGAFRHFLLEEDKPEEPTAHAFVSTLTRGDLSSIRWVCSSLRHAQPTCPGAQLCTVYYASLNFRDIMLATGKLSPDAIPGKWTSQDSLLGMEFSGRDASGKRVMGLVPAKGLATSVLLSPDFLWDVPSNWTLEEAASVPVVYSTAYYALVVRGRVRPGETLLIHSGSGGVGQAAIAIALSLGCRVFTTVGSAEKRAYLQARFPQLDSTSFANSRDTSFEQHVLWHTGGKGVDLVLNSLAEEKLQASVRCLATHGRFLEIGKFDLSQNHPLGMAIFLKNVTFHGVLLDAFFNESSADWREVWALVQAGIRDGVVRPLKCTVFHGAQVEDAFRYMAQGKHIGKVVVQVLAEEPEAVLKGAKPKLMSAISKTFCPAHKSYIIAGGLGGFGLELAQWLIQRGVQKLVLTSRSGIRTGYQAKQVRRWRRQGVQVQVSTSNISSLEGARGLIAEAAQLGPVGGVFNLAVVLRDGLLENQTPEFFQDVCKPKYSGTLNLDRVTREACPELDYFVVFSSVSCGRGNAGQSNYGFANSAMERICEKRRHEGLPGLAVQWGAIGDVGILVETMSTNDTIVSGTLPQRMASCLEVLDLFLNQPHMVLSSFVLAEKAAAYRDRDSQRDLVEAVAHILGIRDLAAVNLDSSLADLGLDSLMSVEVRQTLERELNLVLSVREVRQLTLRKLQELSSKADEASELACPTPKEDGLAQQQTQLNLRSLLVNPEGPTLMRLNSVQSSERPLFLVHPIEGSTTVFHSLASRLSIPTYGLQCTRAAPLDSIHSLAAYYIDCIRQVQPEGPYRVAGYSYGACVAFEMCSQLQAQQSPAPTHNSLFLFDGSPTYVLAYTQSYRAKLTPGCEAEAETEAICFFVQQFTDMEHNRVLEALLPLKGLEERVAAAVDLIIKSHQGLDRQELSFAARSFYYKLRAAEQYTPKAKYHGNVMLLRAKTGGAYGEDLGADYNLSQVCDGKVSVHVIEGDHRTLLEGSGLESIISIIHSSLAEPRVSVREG
FAS-TE inh conf – confirmation of human fatty acid synthase thioesterase inhibitors | shares compounds with FAS-TE inh | recombinant FAS-TE, OMFH fluorogenic substrate, fluorescence | inhibition, % at 15 µM | hit rate 45% among 2,300 | AID 624325;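 active = compounds inhibiting the enzyme by at least 50% at 15 µM in any one of the replicates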
Each line names hits and unclear results; the compound was inactive in the other large screens (follow-up assays come after a bar, where shown). An excerpt weighted towards active compounds, which were near 2.2% of everything screened.

COC(=O)C(NC(=O)c1ccc(F)cc1)(Nc1nc(C)cs1)C(F)(F)F (stereo unspecified)	none
CCOC(=O)c1c(-c2ccccc2)csc1NC(=O)c1cc(S(=O)(=O)N2CCOCC2)ccc1C	FAS-TE inh 52 | FAS-TE inh conf inactive
Cc1cn(C2OC(COC(=O)c3ccccc3)C(OC(=O)c3ccccc3)C2OC(=O)c2ccccc2)c(=O)[nH]c1=O (stereo unspecified)	FAS-TE inh 87 | FAS-TE inh conf inactive
Cc1c(C(=O)Nc2cccc(Cl)c2)oc2ccc(S(=O)(=O)N3CCC4(CC3)OCCO4)cc12	FAS-TE inh 66 (no result: PLC-gamma1 inh, PLCb3 inh) | FAS-TE inh conf inactive
C/C(=C/CCC(C)[C@H]1CC[C@@]2(C)C3=C(CC[C@]12C)[C@@]1(C)CCC(=O)C(C)(C)[C@@H]1CC3)C(=O)O (stereo partly specified)	FAS-TE inh 74 | FAS-TE inh conf inactive
COc1ccc(C(=O)N/C(=C/c2cccc3ccccc23)C(=O)NCCc2c[nH]c3ccccc23)cc1OC	FAS-TE inh 61 | FAS-TE inh conf inactive
COC(=O)c1cc(C(=O)OCC(=O)c2ccc3c(c2)NC(=O)CO3)cc([N+](=O)[O-])c1	FAS-TE inh 57 | FAS-TE inh conf 53
Cc1nn(Cc2ccc([N+](=O)[O-])cc2)c(=O)n1-c1cccc(Cl)c1	FAS-TE inh 66 | FAS-TE inh conf 75
COc1cc(O)c(C(CC(=O)N2CCCC(C)C2)c2ccccc2)c(OC)c1 (stereo unspecified)	none (no result: Cardio protect, FAS-TE inh)
COc1ccc(C(CCOC(=O)Oc2ccccc2)c2cc(OC)cc(OC)c2)cc1 (stereo unspecified)	none (no result: Cardio protect, FAS-TE inh)
O=C(COC(=O)c1cc([N+](=O)[O-])ccc1Cl)NC1CCCC1	FAS-TE inh 80 | FAS-TE inh conf 87
O=C(c1ccc(S(=O)(=O)Nc2ccc(F)cc2)cc1)N1CCN(C(=O)c2ccco2)CC1	none
CN(C)S(=O)(=O)n1cc(/C=C(\NC(=O)c2ccccc2)C(=O)NCCCN2CCOCC2)c2ccccc21	none
Cn1c(=O)cc(OCC(=O)NCCCN2CCN(c3ccccc3F)CC2)c2ccccc21	none
CCn1c(SCc2ccc(OC)c(F)c2)nc2ccccc2c1=O	none
COC(=O)C[C@@H]1CC[C@H](NC(=O)c2ccccc2)[C@@H](CO)O1	none (no result: Cardio protect, FAS-TE inh)
COc1ccc2c(c1)OC[C@H]1[C@H]2N2C(=O)c3ccc(C)cc3NC(=O)[C@@]2(C)[C@H]1c1ccccc1	FAS-TE inh 90 | FAS-TE inh conf inactive
Cc1cc(C(=O)NC(C)CCc2ccccc2)ccc1[N+](=O)[O-] (stereo unspecified)	FAS-TE inh 52 | FAS-TE inh conf inactive
Cc1ccc(S(=O)(=O)NCCCc2ccc3c(c2)[C@]2(CCC[C@@H](OCc4ccccc4)[C@@H]2NC(=O)CCc2ccccc2)C(=O)N3Cc2ccccc2)cc1	none (no result: Cardio protect, FAS-TE inh)
CCCN(CC(=O)Nc1cccc(S(N)(=O)=O)c1)CC(=O)Nc1ccc(F)c(F)c1F	none
Cc1ccccc1CN[C@@H]1CC[C@@]23CCCN2C(=O)CCC[C@H]3C1	none (no result: Cardio protect, FAS-TE inh)
COc1ccc(CNc2ncnc(N)n2)cc1	none
Cc1cc(=O)c2c(O)c(O)ccc2o1	Cardio protect 50.4
Cc1sc2nc(SCC(=O)N3CCCCC3)[nH]c(=O)c2c1C	none
C[C@@H](N)C(=O)Nc1ccc(Cl)cc1C(=O)c1ccc[nH]1	none (no result: Cardio protect, FAS-TE inh)
COc1cc(/C=C2\SC(=O)N(Cc3ccc(F)cc3)C2=O)cc([N+](=O)[O-])c1O	FAS-TE inh 68 | FAS-TE inh conf inactive
CC1(C)C([N+](=O)[O-])C(c2ccc(Cl)cc2)NC(c2ccc(Cl)cc2)C1[N+](=O)[O-] (stereo unspecified)	FAS-TE inh 66 | FAS-TE inh conf inactive
Cc1cc(C)cc(N(CC(=O)NC2CCC(C)CC2)S(=O)(=O)c2ccc(Br)s2)c1 (stereo unspecified)	none (no result: Cardio protect, FAS-TE inh)
CCOC(=O)[C@H]1[C@H]2COc3ccc(Cl)cc3[C@@H]2N2C(=O)c3cc(OC)ccc3NC(=O)[C@@]12C	none
O=[N+]([O-])c1ccc(Sc2n[nH]c(-c3ccccc3)n2)nc1	FAS-TE inh 52 | FAS-TE inh conf 64
CC(Oc1ccc2oc(-c3ccccc3)c(C(=O)O)c2c1)C(=O)O (stereo unspecified)	none
COc1ccc(C2CC(c3ccc(Cl)cc3)=NN2C(=O)c2cccc([N+](=O)[O-])c2)cc1 (stereo unspecified)	none
COCC1CN(CCc2ccc(F)cc2)S(=O)(=O)c2c(F)cccc2O1 (stereo unspecified)	none (no result: Cardio protect, FAS-TE inh)
CC(C)Oc1ccc(S(=O)(=O)N2CCOCC2)cc1NC(=O)c1nn(C)c(=O)c2ccccc12	FAS-TE inh 67 | FAS-TE inh conf inactive
O=C1CN(C(=O)CSc2nc3cc(Cl)ccc3c(=O)n2Cc2ccccc2)c2ccccc2N1	FAS-TE inh 76 | FAS-TE inh conf inactive
O=c1oc(-c2ccc(Cl)cc2[N+](=O)[O-])nc2ccccc12	FAS-TE inh 62 | FAS-TE inh conf inactive
COc1ccccc1-c1ccc(OCCCN2CCC(C(O)(c3ccccc3)c3ccccc3)CC2)cc1	none (no result: Cardio protect, FAS-TE inh)
O=C(COc1ccc([N+](=O)[O-])cc1)Nc1ccc2c(c1)CCC2	FAS-TE inh 58 | FAS-TE inh conf 63
O=C(CCc1ccccc1)N[C@H]1[C@H](OCc2ccccc2)CCC[C@@]12C(=O)N(Cc1ccccc1)c1ccccc12	none (no result: Cardio protect, FAS-TE inh)
Cn1c(=O)n(CCc2ccccc2)c(=O)c2c1nc1n2CCN1Cc1ccco1	Cardio protect 98
CCOC(=O)[C@H]1[C@H]2COc3cc(OC)ccc3[C@@H]2N2C(=O)c3cc(OC)ccc3NC(=O)[C@@]12C	none
COC(=O)N1C(=O)[C@](c2ccccc2)(C2CCCC2)N1C(=O)OC	Cardio protect 80, FAS-TE inh 80 | FAS-TE inh conf 90
O=c1cc(-c2ccc(O)cc2)oc2ccccc12	none
CCN1C(=O)[C@H]2[C@@H](c3ccc(-c4ccc(Cl)c(Cl)c4)c(OC)c3)N[C@@](Cc3ccccc3)(C(=O)OC)[C@H]2C1=O	FAS-TE inh 70 | FAS-TE inh conf inactive
O=C(C[C@H]1C[C@H](C(=O)N2CCOCC2)[C@@]2(CCC3CCCC3)c3[nH]c4ccc(Cl)cc4c3CCN2C1=O)NCCCn1ccnc1	FAS-TE inh 55 | FAS-TE inh conf inactive
COCCN1Cc2cc(C(=O)OC)c3c(c2C1=O)c1cc(OC)ccc1n3S(=O)(=O)c1ccc(F)cc1	none (no result: Cardio protect, FAS-TE inh)
Cc1cccc(N2CCN(C(=O)COc3ccc4ccc(=O)oc4c3)CC2)c1C	FAS-TE inh 70 | FAS-TE inh conf 83
Cc1ccc2c(c1)N(S(=O)(=O)c1ccc(CN3C(=O)c4cccnc4C3=O)s1)CCO2	PLC-gamma1 inh 11.8
COc1ccc(NC(=O)c2ccc3ccccc3n2)cc1S(=O)(=O)Nc1ccccc1Cl	FAS-TE inh 64 | FAS-TE inh conf inactive
O=C(CN1C(=O)NC(c2ccccc2)(c2ccccc2)C1=O)NC1CCCC1	none
COc1ccc2c(c1)OC[C@H]1[C@H]2N2C(=O)c3cc(OC)ccc3NC(=O)[C@@]2(C)[C@H]1c1ccccc1	FAS-TE inh 95 | FAS-TE inh conf 54
COC(=O)[C@]12C[C@H](CC(=O)NCCC(C)C)C(=O)N(Cc3cccc4ccccc34)C1=C[C@H](C(C)(C)C)O[C@@H]2C	none (no result: Cardio protect, FAS-TE inh)
O=C(CC12CC3CC(CC(C3)C1)C2)NCC(=O)OCc1cc(=O)oc2ccc3ccccc3c12	FAS-TE inh 55 | FAS-TE inh conf inactive
O=C(/C=C/c1cc([N+](=O)[O-])ccc1OC(F)F)Nc1cccc2ccccc12	FAS-TE inh 63 | FAS-TE inh conf 48
COC(=O)[C@]12C[C@H](CC(=O)NCC34CC5CC(CC(C5)C3)C4)C(=O)N(CCC3=CCCCC3)C1=C[C@H](C(C)C)O[C@@H]2C1CC1	none (no result: Cardio protect, FAS-TE inh)
